SMARCA2 activ – SMARCA2 function activation, primary screen; MG213 cells, MMTV-luciferase reporter, dexamethasone, overnight; activation, % at 9.1 µM; 370,000 compounds, 1% hits; in the data active = activation above about 7.8%;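 also: 0% = vehicle wells and 100% = reference activator wells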
SKN-1 block – inhibitors of C. elegans SKN-1. C. elegans VP596 Pgst-4::GFP/RFP ratio, acrylamide-induced, 24 h. inhibition, % at 21.8 µM. 360,000 compounds, 0.49% hits;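 active = interference check ratio from 0.5 to 1.5 plus GFP to RFP signal ratio inhibition reaching or exceeding a fixed threshold, cut at about 30% in these data, passing the limit was not always enough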
GRIN3A LBD mod – NR3A (human) ligand-binding domain modulation; Tm shift relative to glycine control, % at 25 µM; 340,000 compounds, 2.5% hits; NR3A LBD differential scanning fluorimetry, Tm shift; 0% = protein alone, 100% = glycine-bound protein; AID 1259313;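 active = melting temperature shift of at least 10% of the positive control shift, at one fixed dose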
esBAF inh – blocks esBAF chromatin remodeling in mouse ES cells | Bmi1-luciferase knock-in reporter, 24 h; 100% = twice the neutral-well signal | reporter increase, % at 12.5 µM | 350,000 compounds, 2% hits | AID 602393; in the data active = activation above about 40%;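 also: 0% = median of the plate's neutral control wells and 100% = double that signal; a rise in the Bmi1 reporter signal indicates esBAF inhibition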
Vif inh – HIV Vif inhibition; HEK293T cells, Vif self-association by quenched fluorescence, imaging, 24 h; inhibition, % at 7.49 µM; 340,000 compounds, 0.35% hits; in the data active = inhibition above about 50%, passing the limit was not always enough
NadD inh – inhibitors of Staphylococcus aureus NadD; purified NadD enzyme, colorimetric absorbance read-out; inhibition, % at 20 µM; 360,000 compounds, 0.78% hits; AID 602399; in the data active = inhibition above about 26%
NadD conf – NadD (S. aureus) inhibition, single concentration confirmation. purified S. aureus NadD, colorimetric enzyme assay. inhibition, % at 20 µM. shares compounds with NadD inh. AID 624309. 2,000 compounds, 13% hits; in the data active = inhibition mostly above about 42%, no sharp cut-off; inactive = mostly below about 42%
Starred values were filed as active, the others as inactive; i = inactive; · = no result given. Hits are enriched below; roughly 5.2% of the tested compounds scored in any of these assays.

SMILES | SMARCA2 activ | SKN-1 block | GRIN3A LBD mod | esBAF inh | Vif inh | NadD inh | NadD conf
Cc1ccccc1Nc1nc(-c2sc(NC(=O)c3ccco3)nc2C)cs1 | 1 | 8 | -2 | 8 | -3 | 32* | 34
COc1ccc(C2CC(c3cccs3)=NN2C(=O)CSc2nc3c(cnn3-c3ccccc3)c(=O)[nH]2)cc1 (centres undefined) | 0 | 0 | -27 | -5 | 4 | 40* | 7
Clc1ccc(CSc2ccc(-c3ccco3)nn2)cc1 | 1 | 15 | 1 | · | -6 | -4 | ·
Cc1ccc(Cl)cc1N1CCN(C(=O)Cc2csc(Nc3nc(=S)[nH]c4ccccc34)n2)CC1 | -1 | 15 | -2 | · | 5 | 63* | 6
CC1=CC(C)C(C[N+]2(C)CCCCC2)C(C)C1 (centres undefined) | 2 | 2 | 1 | · | -18 | 2 | ·
O=c1[nH]c(C2CCN(S(=O)(=O)c3ccc4c(c3)OCCO4)CC2)nc2c1nnn2Cc1ccccc1F | 0 | -8 | -8 | 7 | 3 | 34* | 27
CO[C@H]1CC[C@@H]2CCOc3c(C#N)cccc3C(=O)N(C)C[C@H](C)C(=O)N(C)C[C@@H]1O2 | · | · | · | -1 | · | · | ·
O=C(O)CCC(=O)OCc1c(-c2ccccc2)ncc2ccccc12 | 1 | 10 | 2 | 1 | -14 | -3 | ·
CCNc1ccc(Br)cc(C(=O)/C=C/c2ccccc2Cl)c1=O | -2 | -16 | -3 | 5 | 7 | 34* | 18
COc1ccc(NC(=S)N(Cc2ccc(C(=O)O)cc2)Cc2ccc(OC)c(OC)c2)cc1 | 1 | 4 | 2 | 2 | 7 | -1 | ·
Cn1c(CNc2ccc(O)cc2)nc2ccccc21 | 0 | 0 | 6 | 34 | 31 | -4 | ·
N=c1c(S(=O)(=O)c2ccc(Br)cc2)cc2c(=O)n3ccccc3nc2n1C1CCCCC1 | -2 | 9 | 4 | -4 | 2 | 42* | 23
CCOC(=O)c1c(NC(=O)CSc2nnc(-c3c[nH]c4ccccc34)n2CCOC)sc2c1CCCC2 | -3 | 1 | -5 | 9 | -1 | 34* | 37
O=C(/C=C/c1ccco1)NC(=S)Nc1cc(-c2nc3ccccc3s2)ccc1Cl | 1 | 18 | 18* | · | 5 | 52* | 1
CCOc1cc(/C=N\Nc2ccc([N+](=O)[O-])cc2)ccc1OCC(=O)Nc1ccc(C)c(C)c1 | 0 | -7 | 15* | -7 | -8 | 44* | 3
COc1ccccc1C(CNc1ncccc1[N+](=O)[O-])N(C)C (centres undefined) | -1 | -1 | -1 | 3 | 39 | -7 | ·
CC1(C)Cc2c(C#N)c(N3CCN(C(=O)c4ccccc4Cl)CC3)nc(-c3ccco3)c2CS1 | -1 | 9 | -4 | · | -6 | 34* | 1
NC(=O)CSc1nnc(NC(=O)c2ccc(S(=O)(=O)N3CCOCC3)cc2)s1 | -4 | 5 | -1 | -9 | 11 | -3 | ·
C[C@@H]1CN([C@@H](C)CO)S(=O)(=O)c2ccc(C#C[C@@H](C)O)cc2O[C@H]1CN(C)Cc1ccccc1 | · | · | · | 1 | · | · | ·
Cc1ccc(NC(=O)CN2C(=O)C3C4C=CC(C4)C3C2=O)cc1 (centres undefined) | 3 | -5 | 2 | · | -2 | 1 | ·
Cc1cc(NC(=O)CSc2nc3c(sc4ccccc43)c(=O)n2CCc2ccccc2)n[nH]1 | -5 | 8 | 27* | 5 | 8 | 34* | 2
Cc1oc2c(cc(NS(=O)(=O)c3ccc4c5c(cccc35)C(=O)N4)c3ccccc32)c1C(=O)OC(C)C | -3 | 15 | 10 | 6 | -4 | 30* | 37*
CC(C)C[C@@H](CN1CCC[C@H]1CN1C(=O)C(=O)NC[C@@H]1Cc1ccccc1)N1C[C@H](Cc2ccccc2)N(CC2CCCCC2)C(=O)C1=O | 0 | 5 | · | · | · | 33* | 29
Cc1ccc(NCc2nnc(SCC(=O)c3ccccc3)n2Cc2ccco2)c(C)c1 | 0 | -5 | -2 | 17 | -2 | 25* | 57*
CCC(Sc1nc2ccsc2c(=O)n1Cc1ccc(C(=O)O)cc1)C(=O)Nc1ccc(C)c(Cl)c1 (centres undefined) | -1 | 15 | -9 | 5 | -2 | 48* | 47*
SMILES | SMARCA2 activ | SKN-1 block | GRIN3A LBD mod | esBAF inh | Vif inh | NadD inh | NadD conf
Nc1nc(SCc2ccc(Cl)cc2Cl)nc2nc3c(cc12)CCCC3 | -3 | 6 | -3 | · | -3 | 36* | 16
Clc1ccc(CSc2snnc2-c2ccccc2)cc1 | 1 | 9 | 0 | 16 | -14 | 13 | ·
FC(F)Oc1ccc(NC(=S)NNc2ccnc3cc(Cl)ccc23)cc1 | 0 | 5 | 4 | 15 | 2 | 32* | 18
CCn1nc(C(=O)Nc2ccc(S(=O)(=O)Nc3nccs3)cc2)c2ccccc2c1=O | -2 | 5 | -1 | · | -18 | 7 | ·
C/C(=N\Nc1nnc(-c2ccccc2)c(-c2ccccc2)n1)c1cccc([N+](=O)[O-])c1 | -4 | 0 | -1 | -3 | 33 | 33* | 3
CO[C@@H]1CN(C)C(=O)c2ccc(NC(=O)c3cccc(F)c3)cc2OC[C@H](C)N(C)C[C@@H]1C | · | · | · | 3 | · | · | ·
Nc1nonc1-n1nnc(C(=O)N/N=C/C=C/c2ccccc2)c1CSC1=NCCS1 | -3 | 9 | 16* | 33 | · | 32* | 26
O=C(/C=C/c1ccco1)NC(=S)Nc1cccc(-c2nc3ccccc3s2)c1 | 0 | 3 | -1 | -8 | -5 | 62* | 13
Cc1cc2nc(-c3cccc(Br)c3)c(Cc3ccsc3)n2c(C)c1Br | -2 | 9 | · | · | · | 41* | 19
Cc1cccc(C(=O)NNC(=O)c2ccc(F)cc2)c1 | 0 | -1 | -4 | · | 22 | 2 | ·
O=C(OCC(=O)c1ccc(Cl)cc1Cl)c1ccc2c(c1)C(=O)N(c1cccc3ncccc13)C2=O | -2 | 17 | -3 | 5 | 2 | 43* | 7
Nc1ccc(-c2nc3ccc(N)cc3[nH]2)cc1 | -2 | -1 | 9 | · | 1 | 66* | 23
Cc1noc(C)c1NC(=O)Nc1cccc2c1O[C@@H](CN(C)CC1CCCCC1)[C@@H](C)CN([C@H](C)CO)C2=O | · | · | · | -1 | · | · | ·
Nc1nc(N)c(C=Nc2ccc(Br)cc2)c(Nc2ccc(Br)cc2)n1 | 2 | 9 | 51* | 6 | -5 | 36* | -5
COc1ccccc1/C=C/C=c1\sc2nc(=O)c(Cc3ccccc3)nn2c1=O | -4 | -16 | 1 | · | 1 | 37* | 19

Source: PubChem BioAssay
